Out of some 350,000 compounds screened, about 180 (0.051%) were called active. The full list was thinned out, with actives kept by preference. Values without a mark were called inactive.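 The calls were made as follows: active = mean inhibition across replicates of 30% or more, whatever share of single replicates reach that level; inconclusive = mean inhibition below 30% while every single replicate reaches 30%; inactive = the rest.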

A word on the inhibition: it is the drop in the measured response relative to a control, in per cent.

The target in this test is Protein disulfide-isomerase (Homo sapiens) (UniProt P07237). The test is described as follows: blockers of PDI-driven insulin aggregation – biochemical, turbidity, single point, plate reader, primary screen (AID 588391).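 Also: absorbance from insulin aggregation driven by PDI reduction with DTT.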 Particulars: A650, 90 min, at 10 µM, hits give high values.
Sequence of Protein disulfide-isomerase (Homo sapiens) (P07237 whole entry, looked up): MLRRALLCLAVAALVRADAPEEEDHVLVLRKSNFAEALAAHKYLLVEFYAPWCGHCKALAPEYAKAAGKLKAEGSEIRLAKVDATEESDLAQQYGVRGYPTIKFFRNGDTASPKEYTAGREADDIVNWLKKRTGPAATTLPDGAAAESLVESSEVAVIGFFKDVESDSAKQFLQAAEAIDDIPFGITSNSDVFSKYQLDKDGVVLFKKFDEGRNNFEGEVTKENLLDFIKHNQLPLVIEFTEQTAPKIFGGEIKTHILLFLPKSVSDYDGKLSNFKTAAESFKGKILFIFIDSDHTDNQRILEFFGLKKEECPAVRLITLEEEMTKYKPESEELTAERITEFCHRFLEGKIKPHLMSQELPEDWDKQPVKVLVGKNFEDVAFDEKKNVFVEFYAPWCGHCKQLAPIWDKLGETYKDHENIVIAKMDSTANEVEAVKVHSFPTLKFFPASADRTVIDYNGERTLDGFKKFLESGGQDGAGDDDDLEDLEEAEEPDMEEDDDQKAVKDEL
Regarding `COc1cccc(-c2cnc(C(O)c3ccccc3OC)[nH]2)c1` (stereo not drawn), the inhibition is 10.9%.

As for `COc1ccc(S(=O)(=O)N2CCCCC2c2cc(C(=O)NCc3ccc(F)cc3)no2)cc1` (stereo not drawn), the inhibition is -0.518%.

In the case of `COc1cccc(-c2cc3nc(NCCOc4ccccc4Cl)n(C)c(=O)c3s2)c1`, the inhibition is -11.2%.

`CCNC(=O)C1CCCN(C(=O)c2cc(F)ccc2C)CC1` (stereo not drawn): the inhibition was -2.55%.

For `OC[C@@H]1CN(Cc2ccc(-c3ccccc3)cc2)C[C@H](n2cnc3c(NC4CCCC4)ncnc32)O1`, the inhibition was -2.96%.

Consider `CCOc1cc(N2CCOCC2)c(OCC)cc1NC(=O)c1ccc(C)s1`, for which the inhibition was -4.12%.

As to `COc1ccc(-c2cc(NC=O)c3ncc(-c4cc(OC)c(OC)c(OC)c4)n3c2)c(OC)c1`, the inhibition was 2.23%.

For the compound `CC1(C(=O)NCc2ccc3c(c2)OCO3)CCN1CCc1ccccc1` (stereo not drawn), the inhibition is 3.4%.

Consider `CCCNC(=O)C1(C)CCN1C(=O)Cc1ccc(-c2ccccc2)cc1` (stereo not drawn), for which the inhibition is 12.7%.

Regarding `O=C(NC(c1ccc(Cl)cc1)c1cnccn1)C1CCN(Cc2ccc(Cl)cc2)CC1` (stereo not drawn), the inhibition is -28.5%.

In the case of `CCc1nc2c(OCc3ccc(C(F)(F)F)cc3)cccn2c1N(C)C(=O)CC(C)C`, the inhibition was -3.58%.

Consider `OC(c1ccccc1)c1nc(-c2cnc3ccccc3c2)cs1` (stereo not drawn), for which the inhibition was 4.04%.

With `CCOc1cc(N2CCOCC2)c(OCC)cc1NC(=O)COC(=O)[C@H](Cc1c[nH]c2ccccc12)NC(C)=O`, the inhibition is 44.5% (active).

On to `CCc1nc2c(OCCC3CCCCC3)cccn2c1N(C)C(=O)c1ccco1`, for which the inhibition was 4.27%.

In the case of `CC(C)(C)c1ccc(S(=O)(=O)NC(=O)C2(C)CCN2C(=O)CC2CC2)cc1` (stereo not drawn), the inhibition was 4.79%.

For `Cc1cc(C)n2nc(SCC(N)=O)nc2n1`, the inhibition is -1.27%.

`NCCCNC(=S)NCCCN(Cc1ccc(Cl)cc1)c1ccc(Br)cn1`: the inhibition was 22.2%.

On to `CC1(C(=O)NCc2ccc3c(c2)OCO3)CCN1C(=O)Cc1cccs1` (stereo not drawn), for which the inhibition is -7.14%.

For `COc1ccc(-c2csc(C(O)c3cccc(Cl)c3)n2)cn1` (stereo not drawn), the inhibition is 8.11%.

For `O=C(O)c1ccccc1-c1cccc2nncn12`, the inhibition is 9.27%.

For the compound `CNc1cnc(-c2cc(OC)c(OC)c(OC)c2)cn1`, the inhibition is -1.94%.

Regarding `CCOC(=O)c1c(CN(C)C)n(-c2ccccc2)c2cc(Br)c(O)cc12`, the inhibition was 39.9% (active).

As for `OC[C@@H]1CN(Cc2ccncc2)C[C@H](n2cnc3c(N4CCN(c5ccccc5)CC4)ncnc32)O1`, the inhibition was -1.41%.

For the compound `CCOC(=O)c1c(CN2CCOCC2)n(-c2ccccc2)c2ccc(O)cc12`, the inhibition was 27.2%.

Take `CNc1cncc(-c2ccc(NS(C)(=O)=O)cc2)n1`: the inhibition is -0.527%.

On to `COc1cncc(-c2cnc3sc(NCCc4ccccn4)nn23)c1`, for which the inhibition is -1.86%.

Regarding `CCCNC(=O)C1(C)CCN(Cc2csc(-c3ccc(Cl)cc3)n2)C1` (stereo not drawn), the inhibition was 14.3%.

Turning to `O=C(NCc1cccc(C(F)(F)F)c1)c1ccc2sc(COCCO)nc2c1`, the inhibition was -1.75%.

`Cc1nc(C(F)(F)F)ccc1C(=O)N1CCC1(C)C(=O)NS(=O)(=O)c1ccccc1` (stereo not drawn): the inhibition was -40%.

For the compound `CCN(CC)C(=O)C1CCCN(Cc2cccc(Cl)c2)C1` (stereo not drawn), the inhibition is -5.23%.

As for `COc1ccc(S(=O)(=O)NC(=O)C2(C)CCN2C(=O)c2ccccc2CCc2ccccc2)cc1` (stereo not drawn), the inhibition was -21.5%.

Take `CCCc1ccc(C(O)c2ncc(-c3cccc(OC)c3)[nH]2)cc1` (stereo not drawn): the inhibition was -4.13%.

Regarding `CC(=O)Nc1ccc(C=CC(=O)c2ccc([N+](=O)[O-])cc2)cc1`, the inhibition was -14.3%.

Regarding `CS(=O)(=O)c1cccc(-c2ccc3nncn3c2)c1`, the inhibition is 1.16%.

For `COc1ccc(C(NC(=O)C2CCN(CCCc3ccccc3)CC2)c2cccs2)cc1` (stereo not drawn), the inhibition is -3.76%.

Consider `COc1ccc(CC(N)c2csc(NC(=O)Cc3ccccc3)n2)cc1` (stereo not drawn), for which the inhibition is 8.14%.

On to `CC(C)(C(=O)N1CCC1(C)C(=O)NS(=O)(=O)c1ccc(Br)cc1)c1ccccc1` (stereo not drawn), for which the inhibition was -3.96%.

For the compound `CC(C)Oc1cc(F)ccc1-c1cc(C(=O)Nc2cccc(Cl)c2)[nH]n1`, the inhibition is 12.1%.

Take `CC(O)(c1cccc(F)c1)c1nc(-c2ccc3c(c2)OCO3)cs1` (stereo not drawn): the inhibition is 0.825%.

Consider `O=C(CSc1nc2cccc(F)c2c(=O)n1-c1ccccc1)Nc1ccc2c(c1)CCC2`, for which the inhibition was -4.77%.

Consider `CC(C)Nc1nc(NCCOc2ccccc2Cl)c2sccc2n1`, for which the inhibition was 0.492%.

Take `CCCNC(=O)c1cc(C2CCCCN2S(=O)(=O)c2ccc(C#N)cc2)on1` (stereo not drawn): the inhibition was 9%.

`CC(C)c1cccc(-c2csc(C(O)c3ccccc3)n2)c1` (stereo not drawn): the inhibition was 4.52%.

As for `CC1(C(=O)Nc2cccc3c2CCCC3)CCN1C(=O)CCc1ccc(Cl)cc1Cl` (stereo not drawn), the inhibition is -3.08%.

For the compound `CCCOc1ccc(F)cc1-c1cc(C(=O)NCc2ccc(F)cc2)[nH]n1`, the inhibition is -0.369%.

`CCCOc1ccc(F)cc1-c1cc(C(=O)Nc2ccc(F)cc2)[nH]n1`: the inhibition was 5.38%.

Turning to `CCc1ccc(OC2(C)CCN(CCOc3ccc(C)cc3)C2)cc1` (stereo not drawn), the inhibition is -1.04%.

For `COc1cccc(NC(=O)C2(C)CCN2Cc2ccccc2Cl)c1` (stereo not drawn), the inhibition is 2.3%.

Turning to `CCCC/C=C/c1cccc2nncn12`, the inhibition was 15.4%.

`O=C(NCc1cccnc1)c1ccc2nc([C@@H]3O[C@H](CO)[C@H](O)[C@H](O)[C@H]3O)[nH]c2c1`: the inhibition was -7.99%.

As to `CN(C)CCNC(=O)c1ccc(-c2cn3c(-c4ccc(Oc5ccccc5)cc4)cnc3cn2)cc1`, the inhibition is -1.11%.

Consider `O=C(NCc1cccnc1)c1cc(C2CCCCN2C(=O)CCc2ccccc2)on1` (stereo not drawn), for which the inhibition was 3.32%.

Take `CCNC(=S)Nc1ccc2c(c1)c(=O)n(C)n2Cc1ccc(Cl)cc1`: the inhibition is 7.91%.

As to `CC(=O)Nc1cccc(-c2cc3nc(NCc4cccnc4)n(C)c(=O)c3s2)c1`, the inhibition was -1.23%.

For the compound `COc1ccc(C(C)(O)c2nc(-c3cc(F)cc(F)c3)cs2)cc1` (stereo not drawn), the inhibition is -18.6%.

As to `O=C(NCc1ccc(F)cc1)c1cc(C2CCCCN2C(=O)c2ccccn2)on1` (stereo not drawn), the inhibition is -12%.

As to `OC[C@H]1O[C@@H](c2nc(-c3nc(-c4ccc(F)cc4)no3)cs2)[C@H](O)[C@@H](O)[C@H]1O`, the inhibition was 9.06%.

Regarding `O=C(Nc1ccc(Cl)c(C(F)(F)F)c1)C1Cc2c(-c3ccccc3Oc3ccccc3)ccnc2O1` (stereo not drawn), the inhibition is -5.07%.

Consider `COc1ccc(CNC(=O)c2ccc(-c3cccnc3)c3ccoc23)cc1OC`, for which the inhibition was -14.5%.

On to `CC1(C(=O)NCc2ccc(F)c(F)c2)Cc2c(-c3ccc4c(c3)OCO4)ccnc2O1` (stereo not drawn), for which the inhibition was 5.69%.

Take `Cc1ccc(Cn2c(C)c(C(=O)NCc3ccccc3C(F)(F)F)sc2=O)cc1`: the inhibition is -2.82%.

With `CC(C)Oc1ccc(CN2CCC2(C)C(=O)NCc2ccc(C(F)(F)F)cc2)cc1` (stereo not drawn), the inhibition is 4.17%.

As to `O=C(Nc1nnc([C@H]2C[C@H](O)[C@@H](CO)O2)s1)c1cccc(Cl)c1`, the inhibition was 12.3%.

Consider `CCN(CCN(C)C)C(=O)c1ccc2nc(C)c(N(C)C(=O)CCc3ccccc3)n2c1`, for which the inhibition was 5.52%.

On to `Cn1c(Nc2ccc(F)cc2)nc2cc(-c3ccsc3)sc2c1=O`, for which the inhibition is -4.93%.

With `NC(Cc1ccccc1)c1csc(Nc2cc(Oc3ccccc3)ncn2)n1` (stereo not drawn), the inhibition is 0.811%.

In the case of `CCOC(=O)c1ccccc1NC(=O)COC(=O)C(Cc1c[nH]c2ccccc12)NC(C)=O` (stereo not drawn), the inhibition was 5.96%.

In the case of `COc1ccc(-c2cc3nc(NCCOc4ccccc4)ccn3n2)cc1`, the inhibition was 8.41%.

On to `CC(=O)c1ccc(-c2cnc3c(NC=O)cc(-c4cccc(NS(C)(=O)=O)c4)cn23)cc1`, for which the inhibition is 16.7%.

With `CCc1nc2ccc(C(=O)Nc3cccc(OC)c3)cn2c1N(CCC(C)C)CCN(C)C`, the inhibition is 7.59%.

Turning to `CC(C)Oc1cc(F)ccc1-c1cc(C(=O)Nc2ccc(F)cc2)[nH]n1`, the inhibition was 10.8%.

In the case of `CN(C)C(=O)c1cccc(-c2cnc3sc(NCc4ccc5c(c4)OCO5)nn23)c1`, the inhibition was 9.47%.

For the compound `CCNC(=O)C1CCCN(C(=O)c2ccc(OC)cc2OC)CC1` (stereo not drawn), the inhibition is -2.37%.

Take `Cc1nc2c(OCC(=O)C(C)(C)C)cccn2c1N(C)Cc1cccs1`: the inhibition was -1.4%.

As to `CC1(C(=O)NS(=O)(=O)c2cccc(OC(F)F)c2)CCN1C(=O)C1CC1` (stereo not drawn), the inhibition is -4.8%.

On to `Cc1cccn2c(CNCC(C)Oc3cccnc3)c(C(=O)N3CCOCC3)nc12` (stereo not drawn), for which the inhibition is 3.93%.

Take `COc1ccc(OC)c(NC(=O)C2(C)CCN2C(=O)Cc2ccccc2)c1` (stereo not drawn): the inhibition was 0.456%.

Consider `CC1(C(=O)Nc2cccc(Oc3ccccc3)c2)CCN1Cc1ccccc1Cl` (stereo not drawn), for which the inhibition is 8.27%.

With `Cc1ccc(CNC(=O)Nc2nnc([C@H]3C[C@H](O)[C@@H](CO)O3)s2)cc1`, the inhibition is -0.839%.

As to `CC(=O)OC1CCC2C3CCC4=C(CC(F)C(=O)C4)C3CCC12C` (stereo not drawn), the inhibition is 70.6% (active).

With `CC1(C(=O)NS(=O)(=O)c2cccc(OC(F)F)c2)CCN1C(=O)COc1ccc(Cl)cc1` (stereo not drawn), the inhibition was -2.12%.

Consider `CCOCCC(=O)Nc1ccc2c(c1)c(=O)n(C)n2-c1ccc2ccccc2c1`, for which the inhibition is -6.74%.

Take `OC(c1cc(Cl)cc(Cl)c1)c1ncc(-c2ccccc2C(F)(F)F)[nH]1` (stereo not drawn): the inhibition was -0.656%.

Consider `CC(=O)Nc1ccc(-c2ccnc3c2CC(C(=O)NC(C)C)O3)cc1` (stereo not drawn), for which the inhibition was -7.94%.

For `COc1ccc2[nH]c3c(C)c4cc[n+](C)cc4c(C)c3c2c1`, the inhibition is 46.3% (active).

With `COc1ccc(-c2cc(NC(C)=O)c3ncc(-c4cc(OC)c(OC)c(OC)c4)n3c2)cn1`, the inhibition is -21.1%.

Turning to `CS(=O)(=O)/C(C#N)=C/c1cccn1S(=O)(=O)c1ccc([N+](=O)[O-])cc1`, the inhibition is 6.24%.

For `CC1(C(=O)Nc2cccc3c2CCCC3)CCN1C(=O)C1(c2ccccc2)CC1` (stereo not drawn), the inhibition was -0.663%.
